Source: PubChem BioAssay (Tox21)
Results filed as inconclusive are left out. Activity calls are given as the source filed them. Unless noted, calls follow the shape of the dose curve; as a rule, active = well fitted curve in the direction sought with a large enough effect in the repeat runs; inconclusive = weak or mixed curves; inactive = no such curve, though single readings can be large; an effect the other way counts as inactive or inconclusive.

How the values were obtained:
[1] = qHTS assay to identify small molecule agonists of the peroxisome proliferator-activated receptor delta (PPARd) signaling pathway - cell viability counter screen (AID 743211); also: nearly all actives have a fitted effect of over 55% in size; also: potency is read from the fitted curve at half-maximal effect
Method in brief: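 qHTS cell viability: PPARd-bla HEK293H; 17 h cpd, 37C; CellTiter-Glo, luminescence at 30 min RT.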

[2] = qHTS assay to identify small molecule antagonists of the peroxisome proliferator-activated receptor delta (PPARd) signaling pathway - cell viability counter screen (AID 743213); also: nearly all actives have a fitted effect of over 50% in size; also: potency is read from the fitted curve at half-maximal effect
Method in brief: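 Luminescence from CellTiter-Glo, added after the bla read and incubated 30 min at room temperature, gives viability of HEK293H PPARd-bla cells exposed to compounds for 17 h at 37 C with 300 nM L165041.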

[3] = target: Bile acid receptor (Homo sapiens) (UniProt Q96RI1); assay: qHTS assay to identify small molecule antagonists of the farnesoid-X-receptor (FXR) signaling pathway (AID 743217; active = well fitted inhibition curve with a large enough effect in the signal ratio in the repeat runs, not every such curve was filed as active; the % refers to the signal ratio; also: potency is read from the fitted curve at half-maximal effect)
Method in brief: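 Cells carrying a UAS-driven beta-lactamase reporter (GeneBLAzer FXR-UAS-bla HEK 293T) were plated and rested 5 h at 37 °C. Compounds in DMSO were added alongside chenodeoxycholic acid agonist at 50 uM final and left 16 h at 37 °C before FRET substrate readout.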

[4] = qHTS assay to identify small molecule agonists of the farnesoid-X-receptor (FXR) signaling pathway - cell viability counter screen (AID 743218); also: nearly all actives have a fitted effect of over 45% in size; also: potency is read from the fitted curve at half-maximal effect
Method in brief: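 Cells were seeded, left 5 h at 37 C and 5% CO2, then dosed with compound in DMSO for 16 h. After the beta-lactamase FRET read, CellTiter-Glo was added and luminescence measured 30 min later.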

[5] = qHTS assay to identify small molecule antagonists of the farnesoid-X-receptor (FXR) signaling pathway - cell viability counter screen (AID 743221; active = well fitted cell-killing curve with a large enough effect in the repeat runs, not every such curve was filed as active; also: nearly all actives have a fitted effect of over 50% in size; also: potency is read from the fitted curve at half-maximal effect)
Method in brief: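 After a 5 h settling period, FXR-bla HEK 293T cells receive compound and chenodeoxycholic acid (50 uM final) and incubate 16 h at 37 C; CellTiter-Glo luminescence, read after 30 min at room temperature, reports cell viability.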

[6] = qHTS assay to identify small molecule agonists of the vitamin D receptor (VDR) signaling pathway - cell viability counter screen (AID 743224); also: nearly all actives have a fitted effect of over 50% in size; also: potency is read from the fitted curve at half-maximal effect
Method in brief: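 Cells: VDR-bla, 2,000/well, settled 4 h. Treatment: compounds in DMSO, 16 h, 37C/5% CO2. Readout: CellTiter-Glo luminescence after 30 min RT.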

[7] = qHTS assay to identify small molecule antagonists of the vitamin D receptor (VDR) signaling pathway - cell viability counter screen (AID 743225); also: nearly all actives have a fitted effect of over 50% in size; also: potency is read from the fitted curve at half-maximal effect
Method in brief: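 Parallel cytotoxicity test: VDR-UAS-bla HEK 293T, 3 nM (final) 1-alpha,25-dihydroxyvitamin D3 with test compound, 16 h, 37C. Endpoint is CellTiter-Glo luminescence in the same wells.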

[8] = qHTS assay to identify small molecule agonists of the NFkB signaling pathway - cell viability counter screen (AID 1159515; calls by dose curve; also: nearly all actives have a fitted effect of over 55% in size; also: potency is read from the fitted curve at half-maximal effect)
Method in brief: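 Cells are seeded (2,000 NFkB-bla ME-180 per well), rested overnight, and dosed with DMSO-dissolved compounds for 5 hr at 37 C. Viability is then read by CellTiter-Glo luminescence after 30 min at room temperature.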

[9] = qHTS assay to identify small molecule agonists of the endoplasmic reticulum stress response signaling pathway - cell viability counter screen (AID 1159517; calls by dose curve; also: nearly all actives have a fitted effect of over 50% in size; also: potency is read from the fitted curve at half-maximal effect)
Method in brief: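 After overnight attachment, ESRE-bla HeLa cells were treated with Tox21 library compounds for 5 hr. CellTiter-Glo luminescence, read 30 min post-addition at room temperature, reported viability.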

[10] = qHTS assay to identify small molecule antagonists of the retinoid-related orphan receptor gamma (ROR-gamma) signaling pathway - cell viability counter screen (AID 1159520); also: nearly all actives have a fitted effect of over 50% in size; also: potency is read from the fitted curve at half-maximal effect
Method in brief: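 Cytotoxicity was read from cellular ATP (CellTiter-Glo luminescence) after 16 hr at 37 C with 1 uM doxycycline induction. The inducer was added 2 hr after compound transfer to Tet-on ROR gamma CHO cells.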

[11] = target: Nuclear receptor ROR-gamma (Homo sapiens) (UniProt P51449); assay: qHTS assay to identify small molecule antagonists of the retinoid-related orphan receptor gamma (ROR-gamma) signaling pathway (AID 1159521; also: nearly all actives have a fitted effect of over 50% in size; also: potency is read from the fitted curve at half-maximal effect)
Method in brief: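 Decreased RORE-driven luciferase luminescence indicates antagonism. Tet-on RORγ CHO cells received compound, then 1 uM final doxycycline 2 h later; signal read after 16 h incubation.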

[12] = qHTS assay to identify small molecule agonists of the AP-1 signaling pathway - cell viability counter screen (AID 1159525; calls by dose curve; also: nearly all actives have a fitted effect of over 55% in size; also: potency is read from the fitted curve at half-maximal effect)
Method in brief: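 Intracellular ATP by Cell Titer Glo luminescence (30 min, RT) in the same ME-180 AP-1-bla wells after the 5 h compound exposure at 37 °C. Normalised to tetra n-octyl ammonium bromide and DMSO controls.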

[13] = target: Peroxisome proliferator-activated receptor delta (Homo sapiens) (UniProt Q03181); assay: qHTS assay to identify small molecule antagonists of the peroxisome proliferator-activated receptor delta (PPARd) signaling pathway (AID 743215; active = well fitted inhibition curve with a large enough effect in the signal ratio in the repeat runs, not every such curve was filed as active; the % refers to the signal ratio;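 also: cells stimulated with agonist L165041 at 300 nM final during compound exposure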; also: potency is read from the fitted curve at half-maximal effect)
Method in brief: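 Cells: HEK293H with a UAS-driven beta-lactamase reporter responsive to PPARd. Compounds were co-added with L165041 (300 nM, final) and incubated 17 h at 37 C before a 2 h room-temperature FRET substrate step and fluorescence reading.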

[14] = target: Bile acid receptor (Homo sapiens) (UniProt Q96RI1); assay: qHTS assay to identify small molecule agonists of the farnesoid-X-receptor (FXR) signaling pathway (AID 743220; active = well fitted activation curve with a large enough effect in the signal ratio in the repeat runs, not every such curve was filed as active; the % refers to the signal ratio)
Method in brief: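 FXR-UAS-bla HEK 293T cells carrying a UAS-driven beta-lactamase reporter were plated for 5 h at 37C/5% CO2, then exposed to DMSO-dissolved Tox21 10K compounds for 16 h at 37C. A LiveBLAzer B/G FRET substrate was loaded for 2 h at room temperature before fluorescence reading.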

[15] = target: Vitamin D3 receptor (Homo sapiens) (UniProt P11473); assay: qHTS assay to identify small molecule antagonists of the vitamin D receptor (VDR) signaling pathway (AID 743223; active = well fitted inhibition curve with a large enough effect in the signal ratio in the repeat runs, not every such curve was filed as active; the % refers to the signal ratio)
Method in brief: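 Reporter line VDR-bla; stimulus 1alpha,25-(OH)2 vitamin D3, 3 nM final; compound co-addition, 16 h 37C/5% CO2; LiveBLAzer B/G substrate 2 h RT; fluorescence intensity.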

[16] = target: Retinoic acid receptor RXR-alpha (Homo sapiens) (UniProt P19793); assay: qHTS assay to identify small molecule agonists of the RXR signaling pathway (AID 1159527; calls by dose curve; also: nearly all actives have a fitted effect of over 35% in size; also: potency is read from the fitted curve at half-maximal effect)
Method in brief: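 16 hr incubation of compound-treated RXR-alpha-UAS-bla HEK 293T cells (2% charcoal-stripped FBS, 37 C) preceded a 2 hr room-temperature LiveBLAzer FRET substrate step and blue/green fluorescence measurement.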

[17] = target: Peroxisome proliferator-activated receptor delta (Homo sapiens) (UniProt Q03181); assay: qHTS assay to identify small molecule agonists of the peroxisome proliferator-activated receptor delta (PPARd) signaling pathway (AID 743212; calls by dose curve)
Method in brief: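 Steps: seed PPARd-bla HEK293H cells; incubate 5 h, 37 C, 5% CO2; add compounds in DMSO; incubate, 37 C; add LiveBLAzer B/G FRET substrate; hold 2 h at room temperature; measure fluorescence.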

[18] = target: Vitamin D3 receptor (Homo sapiens) (UniProt P11473); assay: qHTS assay to identify small molecule agonists of the vitamin D receptor (VDR) signaling pathway (AID 743222; calls by dose curve; also: potency is read from the fitted curve at half-maximal effect)
Method in brief: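 Cells carrying a VDR-driven beta-lactamase reporter are seeded at 2,000 per well and rested 4 h. Compounds in DMSO are added for 16 h at 37C, and FRET substrate fluorescence is measured after 2 h at room temperature.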

[19] = qHTS assay to identify small molecule agonists of the AP-1 signaling pathway (AID 1159526; calls by dose curve)

Measured: Potency

Bile acid receptor (Homo sapiens), sequence (Q96RI1 whole entry, looked up): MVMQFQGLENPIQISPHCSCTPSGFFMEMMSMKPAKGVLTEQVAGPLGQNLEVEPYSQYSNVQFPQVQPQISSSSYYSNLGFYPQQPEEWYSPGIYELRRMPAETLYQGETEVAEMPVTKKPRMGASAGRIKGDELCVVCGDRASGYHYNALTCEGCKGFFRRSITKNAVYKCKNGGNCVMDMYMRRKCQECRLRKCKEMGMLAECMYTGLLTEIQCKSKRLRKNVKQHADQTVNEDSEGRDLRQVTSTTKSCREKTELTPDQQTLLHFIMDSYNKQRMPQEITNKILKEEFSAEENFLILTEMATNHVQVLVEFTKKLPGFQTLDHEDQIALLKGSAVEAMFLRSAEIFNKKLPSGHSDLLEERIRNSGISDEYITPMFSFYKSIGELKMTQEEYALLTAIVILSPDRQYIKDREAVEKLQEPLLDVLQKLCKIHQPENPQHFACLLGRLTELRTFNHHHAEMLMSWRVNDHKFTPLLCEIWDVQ
Retinoic acid receptor RXR-alpha (Homo sapiens), sequence (P19793 whole entry, looked up): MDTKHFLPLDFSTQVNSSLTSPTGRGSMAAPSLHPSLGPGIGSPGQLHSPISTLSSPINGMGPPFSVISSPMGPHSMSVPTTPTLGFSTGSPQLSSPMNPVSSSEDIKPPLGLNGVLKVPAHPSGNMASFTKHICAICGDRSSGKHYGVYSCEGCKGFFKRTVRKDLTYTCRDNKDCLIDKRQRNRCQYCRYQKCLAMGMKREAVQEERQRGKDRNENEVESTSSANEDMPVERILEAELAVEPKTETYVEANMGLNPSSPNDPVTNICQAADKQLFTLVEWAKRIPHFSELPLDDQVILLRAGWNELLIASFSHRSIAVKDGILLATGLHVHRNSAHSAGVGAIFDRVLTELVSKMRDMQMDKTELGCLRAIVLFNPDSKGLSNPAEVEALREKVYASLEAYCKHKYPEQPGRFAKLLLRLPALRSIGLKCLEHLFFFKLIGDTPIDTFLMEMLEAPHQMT
Vitamin D3 receptor (Homo sapiens), sequence (P11473 whole entry, looked up): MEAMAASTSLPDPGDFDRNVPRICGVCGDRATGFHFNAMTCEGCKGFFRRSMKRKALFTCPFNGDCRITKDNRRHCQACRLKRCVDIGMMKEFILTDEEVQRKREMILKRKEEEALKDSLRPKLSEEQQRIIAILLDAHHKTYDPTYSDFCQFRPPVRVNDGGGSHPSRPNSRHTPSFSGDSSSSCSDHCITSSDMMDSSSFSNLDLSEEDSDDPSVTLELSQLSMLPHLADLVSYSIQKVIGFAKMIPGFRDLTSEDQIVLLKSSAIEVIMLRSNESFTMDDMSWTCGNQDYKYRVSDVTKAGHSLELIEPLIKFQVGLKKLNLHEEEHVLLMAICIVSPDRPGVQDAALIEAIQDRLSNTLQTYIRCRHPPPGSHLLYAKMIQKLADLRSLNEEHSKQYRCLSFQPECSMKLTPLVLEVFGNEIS
Peroxisome proliferator-activated receptor delta (Homo sapiens), sequence (Q03181 whole entry, looked up): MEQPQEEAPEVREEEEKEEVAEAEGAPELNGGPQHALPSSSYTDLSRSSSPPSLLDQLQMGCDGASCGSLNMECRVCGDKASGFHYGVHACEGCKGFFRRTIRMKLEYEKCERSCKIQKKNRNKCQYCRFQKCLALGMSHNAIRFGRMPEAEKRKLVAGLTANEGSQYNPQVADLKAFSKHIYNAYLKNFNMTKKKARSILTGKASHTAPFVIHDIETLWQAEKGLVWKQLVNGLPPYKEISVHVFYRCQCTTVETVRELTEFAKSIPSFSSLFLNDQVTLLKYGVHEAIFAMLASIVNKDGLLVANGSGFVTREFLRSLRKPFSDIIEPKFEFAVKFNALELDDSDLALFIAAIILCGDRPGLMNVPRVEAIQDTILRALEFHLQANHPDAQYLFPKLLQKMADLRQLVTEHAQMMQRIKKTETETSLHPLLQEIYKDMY

CCCCCCCCn1sc(Cl)c(Cl)c1=O
active: [1] 3.09 µM | [2] 3.89 µM | [3] 43.6 µM | [4] 4.36 µM | [5] 9.77 µM | [6] 2.75 µM | [7] 6.92 µM | [8] 9.77 µM | [9] 3.47 µM | [10] 2.73 µM | [11] 4.86 µM | [12] 19.5 µM

Oc1cc2ccccc2c2ccccc12
active: [1] 6.92 µM | [2] 5.49 µM | [4] 11 µM | [5] 9.77 µM | [6] 2.45 µM | [7] 4.36 µM | [8] 4.9 µM | [9] 11 µM | [10] 17.2 µM | [11] 12.2 µM | [12] 11 µM

Clc1ccc2cc3ccccc3cc2c1
active: [16] 54.9 µM
not listed: [4] | [17] | [18] | [19]
inactive: all other assays above

Clc1ccc(C(Cn2ccnc2)OCc2ccc(Sc3ccccc3)cc2)c(Cl)c1 (stereo not drawn)
active: [1] 29.8 µM
inactive: [17] | [2] | [18] | [8] | [9] | [10] | [11] | [12] | [16]

Oc1cccc2cc3cccc(O)c3c(O)c12
not listed: [4] | [12] | [13] | [15] | [16] | [18] | [19]
inactive: all other assays above

OCCN(CCO)c1nc(N2CCCCC2)c2nc(N(CCO)CCO)nc(N3CCCCC3)c2n1
inactive: [4] | [5] | [8] | [9] | [10] | [11] | [12]

CN(C)c1ccc(C2(c3ccc(N(C)C)cc3)OC(=O)c3cc(N(C)C)ccc32)cc1
inactive: [2] | [5] | [15] | [6] | [7] | [8] | [9] | [10] | [11] | [12]

O=C(Oc1ccccc1)c1ccccc1C(=O)Oc1ccccc1
not listed: [2] | [3] | [4] | [11] | [14] | [15] | [16] | [18]
inactive: all other assays above

CCCCCCCC/C=C/CCCCCCCC1=NCCN1CCO
active: [1] 30.9 µM | [2] 49 µM | [3] 54.9 µM | [4] 21.9 µM | [6] 34.7 µM | [7] 34.7 µM | [8] 49 µM | [9] 43.6 µM | [10] 68.6 µM | [11] 61.1 µM

CC(C)(C)C(=O)OCOC(=O)C1N2C(=O)CC2S(=O)(=O)C1(C)C (stereo not drawn)
active: [13] 2.11 µM
inactive: [17] | [2] | [4] | [14] | [5] | [8] | [9] | [10] | [11] | [12]

N=C1C=CC(=C(c2ccc(N)cc2)c2ccc(N)cc2)C=C1
active: [10] 13.7 µM | [11] 15.4 µM
inactive: [17] | [5] | [8] | [9] | [12]

CCOc1ccc2nc3cc(N)ccc3c(N)c2c1
inactive: [2] | [4] | [7] | [8] | [9] | [10] | [11] | [12]

CCCCc1oc2ccc(NS(C)(=O)=O)cc2c1C(=O)c1ccc(OCCCN(CCCC)CCCC)cc1
active: [1] 16.8 µM | [2] 23.7 µM | [4] 26.6 µM | [6] 26.6 µM | [7] 23.9 µM | [8] 26.8 µM | [9] 21.3 µM | [10] 26.6 µM | [11] 23.7 µM | [12] 19 µM

Nc1ccc2cc(S(=O)(=O)O)cc(O)c2c1N=Nc1ccccc1C(F)(F)F
not listed: [4] | [11] | [16]
inactive: all other assays above

O=C(OCC1CO1)C1CCCCC1C(=O)OCC1CO1 (stereo not drawn)
inactive: [1] | [2] | [4] | [5] | [18] | [8] | [9] | [10] | [11] | [19]

CC(=O)SC[C@@H](Cc1ccccc1)C(=O)NCC(=O)OCc1ccccc1
not listed: [1] | [3] | [11] | [13] | [14] | [15] | [18]
inactive: all other assays above

Cc1cccc2c1cc1ccc3cccc4ccc2c1c34
active: [18] 3.16 µM
inactive: [1] | [2] | [15] | [6] | [7] | [8] | [9] | [10] | [11] | [12]
